From PubChem
A selection: hits, their analogues and other compounds. The true share with any hit is near 3.1%.
IDH1 R132H inh = inhibitors of human mutant IDH1 R132H; O75874; IDH1-R132H enzyme, NADPH consumption, diaphorase/resazurin fluorescence; Potency, µM (series often up to 76.6 µM), without a hit: at the highest dose activity change, negative = inhibition, actives largely listed as inhibitors; 0.093% of 390,000 active; AID 602179; note: potency is the fitted concentration of half-maximal effect; % is set by controls: 0 for no effect and ±100 for the full control effect; nearly all actives have a fitted effect of over 65% in size
Target sequence (O75874 whole entry R132H, stated change not applied): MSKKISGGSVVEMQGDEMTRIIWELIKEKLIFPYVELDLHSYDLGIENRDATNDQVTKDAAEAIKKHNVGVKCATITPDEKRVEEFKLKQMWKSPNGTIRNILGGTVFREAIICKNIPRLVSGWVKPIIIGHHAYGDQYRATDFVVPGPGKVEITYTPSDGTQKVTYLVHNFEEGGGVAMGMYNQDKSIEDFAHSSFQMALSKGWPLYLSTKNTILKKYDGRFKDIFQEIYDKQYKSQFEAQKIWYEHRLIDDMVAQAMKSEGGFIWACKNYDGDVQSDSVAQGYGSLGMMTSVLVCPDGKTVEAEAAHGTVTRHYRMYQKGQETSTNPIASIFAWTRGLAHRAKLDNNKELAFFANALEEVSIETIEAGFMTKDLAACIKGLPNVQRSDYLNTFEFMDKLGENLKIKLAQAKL
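IDH1-R132H (0.5 ug/mL) preincubated 30 min with compound, then NADPH (0.016 mM) and alpha-KG (2 mM) added; 80 min at RT, pH 7.5. Remaining NADPH coupled via diaphorase/resazurin to fluorescence (540/590 nm); concentration-response curves normalized to no-enzyme control.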
A549 tox = A549 cytotoxicity, counter-screen for Nrf2 inhibitors | A549 ARE-Fluc cells, CellTiter-Fluor viability, 18-24 h | AID 504648 | Potency, µM (series often up to 46 µM), without a hit: at the top dose activity change, negative = cytotoxicity, actives largely listed as inhibitors | 0.16% of 390,000 active; note: potency is the fitted concentration of half-maximal effect; % is set by controls: 0 for no effect and ±100 for the full control effect
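A549 ARE_Fluc cells in 5% FBS OPTI-MEM were exposed to compounds in concentration-response for 18-24 h at 37 deg C. Viability was read by CellTiter-Fluor fluorescence (Ex 405/Em 525) after 30 min, before the luciferase read.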
Nrf2 inh = inhibitors of Nrf2 signaling | A549 ARE-Fluc reporter, luciferase luminescence, 18-24 h | Potency, µM (series often up to 46 µM), for inactives: top-dose activity change, negative = inhibition, usual class: inhibitors | 2.1% of 360,000 active; note: potency is the fitted concentration of half-maximal effect; % is set by controls: 0 for no effect and ±100 for the full control effect; nearly all actives have a fitted effect of over 60% in size
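A549 ARE_Fluc cells, 5000/well, 5% FBS OPTI-MEM; compounds in dose-response, 18-24 h at 37 °C/5% CO2; CellTiter-Fluor viability read (Ex 405/Em 525), then BugLite luciferase luminescence = Nrf2 activity.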
TrxR1 substrate = rat thioredoxin reductase 1 substrate activity; O89049; purified TrxR1 substrate turnover, NADPH consumption readout; Potency, µM (titrated, usually from 114 µM), for the others: top-dose activity change, negative = substrate turnover; 0.01% of 390,000 active; note: potency is the fitted concentration of half-maximal effect; % is set by controls: 0 for no effect and ±100 for the full control effect; nearly all actives have a fitted effect of over 50% in size
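Rat TrxR1, dispensed at 90 nM, was prereduced with 400 uM NADPH (final) for 5 min at ~22 deg C, then incubated with compound 15 min before 400 uM selenite. A first-read NADPH fluorescence drop versus no-compound background flagged substrates.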
Mito fusion yeast = blocks mitochondrial division or promotes mitochondrial fusion; Potency, µM (titrated, usually from 46.1 µM), for inactives: at the top dose growth rescue (activation), actives largely listed as activators; 0.23% of 320,000 active; S. cerevisiae fusion-defective mutant growth rescue, CellTiterGlo 48 h; note: potency is the fitted concentration of half-maximal effect; % of control where 0% means no effect; nearly all actives have a fitted effect of over 45% in size
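Compounds are tested for their ability to restore growth of mitochondrial fusion-defective yeast strains at non-permissive 37C in YPEG medium over 48 hours. Viability is quantified by luciferase luminescence.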
rTrxR1 inhibitor = rat TrxR1 inhibition. recombinant rTrxR1, NADPH fluorescence consumption, selenite substrate. AID 588453. Potency, µM (top dose mostly 114 µM), without a hit: at the top dose activity change, negative = inhibition, most hits filed as inhibitors. 1% of 390,000 active. O89049; note: potency is the fitted concentration of half-maximal effect; % is set by controls: 0 for no effect and ±100 for the full control effect; nearly all actives have a fitted effect of over 65% in size
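Rat TrxR1 (90 nM in the dispensed reagent) was pre-reduced with 400 uM NADPH for 5 min at room temperature, then incubated with compound for 15 min. After 400 uM selenite was added, NADPH fluorescence (Ex 340/Em 450 nm) was followed for 8 min.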
Resorufin autofl = autofluorescence interference, mutant IDH1 hit counter-screen; Resorufin detection reagent fluorescence interference, cell-free; shares compounds with IDH1 R132H inh; 750 tested, under 10 active; inhibition of signal, % at 51.2 µM;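 note: 0% = wells with normal resorufin and full inhibition = wells lacking resorufin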
WT IDH1 inh = selectivity of mutant IDH1 inhibitors: human wild-type IDH1. 9% of 750 active. AID 623995. shares compounds with IDH1 R132H inh. WT IDH1 enzyme, NADPH diaphorase/resazurin fluorescence. Potency, µM (highest dose often 115 µM), inactives show at the highest dose activity change, negative = inhibition, usual class: inhibitors;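 note: potency is the fitted concentration of half-maximal effect; 0% = full WT IDH1 enzyme control and full inhibition = no enzyme wells; nearly all actives have a fitted effect of over 55% in size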
Target sequence (O75874 whole entry, looked up): as the sequence (O75874 whole entry R132H, stated change not applied) above, with H132R counted along it
mIDH1 confirm = mutant IDH1 (human) inhibition, confirmed | shares compounds with IDH1 R132H inh | IDH1 R132H enzyme, NADPH diaphorase/resazurin fluorescence | Potency, µM (highest dose often 76.6 µM), for inactives: top-dose activity change, negative = inhibition, usual class: inhibitors | 83% of 750 active; note: potency is the fitted concentration of half-maximal effect; nearly all actives have a fitted effect of over 50% in size
* hit, by the source's call; ? = inconclusive; . = no result given; [ ] = dose if it differs, or a comment. Calls come from the whole dose curve; as a rule, active = well fitted curve in the direction sought with a large enough effect; inconclusive = small, poorly fitted or top-dose-only effect, or another doubt; inactive = no such curve, though single readings can be large; an effect the other way counts as inactive or inconclusive.

SMILES	IDH1 R132H inh	A549 tox	Nrf2 inh	TrxR1 substrate	Mito fusion yeast	rTrxR1 inhibitor	Resorufin autofl	WT IDH1 inh	mIDH1 confirm
COCCCc1cc(F)c(S(=O)(=O)N2CCN(S(=O)(=O)c3ccc4c(c3)OCCO4)CC2)cc1F	.	0.6%	-23.1%	.	.	.	.	.	.
O=C(NC1CCCCC1)C(c1ccccc1)N(C(=O)Cc1ccsc1)c1ccccc1 (stereo unspecified)	?	0.4%	3.9%	16.6%	2.9%	30.8%	-4.9	-0.9%	0.631µM*
COc1ccc(S(=O)(=O)N=Nc2c(O)[nH]c3ccccc23)cc1	52.1µM*	1.0%	5.9%	-8.1%	?	-17.0%	-1.4	143.3%	?
CCOc1cccc(C2c3c(-c4cc(C)ccc4O)n[nH]c3C(=O)N2Cc2ccco2)c1 (stereo unspecified)	31.6µM*	-17.2%	-8.7%	-10.7%	.	9.4%	1.0	-1.6%	11.2µM*
CN(c1ccccc1)S(=O)(=O)c1cccc(NC(=O)CSc2nnc(N)s2)c1	2.3%	-1.7%	?	6.2%	-7.3%	20.7%	.	.	.
COc1cc(OC)c(NC(=O)N2CCOc3ccc(C)cc32)cc1Cl	0.0%	6.1%	3.4%	11.6%[11.4 µM]	.	20.0%	.	.	.
COc1ccccc1CN(C)CC(=O)c1c(C)[nH]c2ccccc12	.	.	.	-4.3%	.	?	.	.	.
Nn1c(-c2ccc(F)cc2)nc2ccccc2c1=O	0.0%	9.9%	-6.9%	8.2%	-22.8%	24.4%	.	.	.
Cc1ccc(N2C(=O)CCSC23C(=O)N(Cc2ccccc2)c2ccccc23)cc1 (stereo unspecified)	?	-8.4%	?	6.8%	.	27.6%	-5.0	-17.0%	44.7µM*
CC(C)(C)n1ncc2c(=O)n(Cc3ccccc3F)cnc21	.	.	.	-3.0%	.	17.1%	.	.	.
CCN(CC)C(=O)c1sc2c(c1C)c(=O)n(-c1ccc(Cl)c(Cl)c1)c(=O)n2CC(=O)Nc1cccc(OC)c1	-5.0%	-9.0%	.	-4.2%[57.1 µM]	.	13.5%[57.1 µM]	.	.	.
N#Cc1ccccc1Cn1cc(/C=C/[N+](=O)[O-])c2ccccc21	28.2µM*	23.1µM*	?	0.4%[57.1 µM]	-7.1%	?	5.1	?	20µM*
COc1ccc(NC(=S)NC(=O)/C=C/c2cccs2)cc1	9.5%	-1.5%	15.1%	-11.5%[57.1 µM]	-5.2%	-42.9%	.	.	.
COc1ccc(NC(=O)Nc2ccc3c(c2)C(=O)N([C@H](C)CO)C[C@H](C)[C@@H](CN(C)S(=O)(=O)c2ccc(OC)cc2)O3)cc1	-8.1%	-3.6%	5.2%	-10.2%	.	2.5%	.	.	.
CC(C)(C)[C@@H]1C=C(C(=O)Nc2ccccc2)O[C@H](OCc2ccc(CO)cc2)C1	44.7µM*	2.8%	3.5%	-8.3%	6.4%	16.3%[57.1 µM]	-6.8	-4.6%	25.1µM*
Cc1ccc(S(=O)(=O)N=Nc2c(O)[nH]c3ccccc23)cc1C	46.5µM*	1.6%	0.0%	-6.2%[57.1 µM]	1.8%	-16.7%[57.1 µM]	1.2	217.4%	44.7µM*
CCC(CC)C(=O)N1CCc2cc(OC)c(OC)cc2C1COc1ccc2c(C)cc(=O)oc2c1 (stereo unspecified)	-23.8%	0.1%	-11.9%[9.27 µM]	2.5%	.	10.1%	.	.	.
O=C(COC(=O)c1ccccc1Oc1ccccc1)Nc1ccc(Br)cc1	.	.	.	-2.2%	.	-3.1%	.	.	.
COc1cc2c(NC3CCN(C)CC3)nc(N3CCCN(C)CC3)nc2cc1OCC1CCCCN1 (stereo unspecified)	.	.	.	95.1%	.	?	.	.	.
O=C(O)/C=C/c1ccc2c(c1)S(=O)(=O)N(C1CCCC1)[C@H]2CC(=O)O	.	.	.	-0.9%	.	12.4%	.	.	.
Cc1ccc(CNC(=O)C2CCCCN2S(=O)(=O)c2ccc(F)cc2)cc1 (stereo unspecified)	6.5%	5.5%	-22.8%	-0.8%[57.1 µM]	.	2.5%[57.1 µM]	.	.	.
Cc1c(C(=O)NCc2ccccn2)oc2ccc(S(=O)(=O)N3CCC4(CC3)OCCO4)cc12	-6.9%	9.8%	-27.6%	0.4%[57.1 µM]	3.1%	-0.9%[57.1 µM]	.	.	.
COc1ccc(OC)c(-c2cc(C3CCN(c4cc(Cl)nc(N)n4)CC3)[nH]n2)c1	2.9%	-17.4%	?	1.6%	2.3%	13.2%	.	.	.
Cn1c2ccccc2c(=O)c2c(=O)n(-c3ccccc3)c(C3CCCCC3)nc21	11.7µM*	6.3%	1.3%	-2.5%	18.7%	6.0%	-1.7	25.1µM*	4.47µM*
Cc1ccc(N2C(=O)CCSC23C(=O)N(Cc2ccccc2)c2ccccc23)cc1F (stereo unspecified)	22.4µM*	-8.7%	-22.3%	-3.2%	.	22.2%	-6.8	-18.1%	25.1µM*
Cc1c(OC(C(=O)O)c2ccccc2)ccc2c(-c3ccccc3)cc(=O)oc12 (stereo unspecified)	?	4.0%	3.3%	3.9%	-2.5%	3.7%	6.2	-6.8%	12.6µM*
O=C(NCc1cccs1)C1CCN(C(=O)N2CCOc3ccccc32)CC1	14.3%	-2.0%	19.6%	10.8%[11.4 µM]	.	11.7%	.	.	.
Cn1c2ccccc2c(=O)c2c(=O)n(C3CCCCC3)c(-c3cccs3)nc21	36.9µM*	-0.9%	.	0.7%	6.1%	15.6%	11.9	-21.5%	15.8µM*
Cc1cc(C(=O)CCl)c(C)n1-c1cccc(S(=O)(=O)N2CCOCC2)c1	?	0.9%	-13.7%	1.6%[57.1 µM]	4.4%	?	2.9	-2.2%	39.8µM*
